Measurements as given in PubChem BioAssay AID504862 (Sanford-Burnham Center for Chemical Genomics, 2011).
The list shows a part of the results. Calls of active or inactive are those of the source.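 The calls were made as follows: active = average inhibition reaching 50% or more with the compound at 20 µM; inactive = the rest.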

Test system: diaphorase (Clostridium kluyveri)
Assay: diaphorase inhibitors and chemical oxidizers, confirmation, counter-screen for P. falciparum G6PD inhibitor project, biochemical, fluorescence intensity, 10 µM NADPH (AID 504862);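 also: resorufin red fluorescence formed as diaphorase reduces resazurin using NADPH; 0% = DMSO with enzyme and 100% = DMSO without enzyme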
Details: diaphorase-coupled resazurin reduction, NADPH 10 uM, at 20 µM, hits give high values

Row | SMILES | inhibition
1 | O=[N+]([O-])c1c(NCCO)cc(Sc2nc3ccccc3s2)c2nonc12 | -9.49% (inactive)
2 | O=C1C=CC(=O)N1c1ccc(N2CCCCC2)cc1 | -20% (inactive)
3 | COc1ccc(OCc2nnc3n2N=C(c2ccccc2)C(CC(=O)O)S3)cc1 (stereo not given) | -3.99% (inactive)
4 | CCN(CC)c1ccc2oc(=O)c(C)nc2c1 | 87.7% (active)
5 | C=CCc1ccccc1OCC(=O)N/N=C/c1ccccc1OCC | 43.3% (inactive)
6 | O=C(CN1CCN(c2ccc(O)cc2)CC1)Nc1cc(S(=O)(=O)N2CCOCC2)ccc1Cl | -6.79% (inactive)
7 | CCOC(=O)C1=C(c2ccc(OC)cc2)C(=O)c2ccccc2C1=O | 84.4% (active)
8 | Cn1c(-c2sccc2OCc2cccc(C(F)(F)F)c2)n[nH]c1=S | 4.08% (inactive)
9 | O=C(Nc1nc(-c2ccncc2)cs1)C1COc2ccccc2O1 (stereo not given) | -37.4% (inactive)
10 | COc1cccc(C(=O)Nc2nnc(S(=O)(=O)N(C)c3ccccc3)s2)c1 | 89.1% (active)
11 | Cc1cccc(C(=O)Nc2nnc(S(=O)(=O)N3CCCCCC3)s2)c1 | 46.7% (inactive)
12 | COc1c(O)ccc2c1CN1CCc3cc4c(cc3C1C2)OCO4 (stereo not given) | 12.4% (inactive)
13 | OCCN1CCN(C(=S)c2ccc(-c3ccccc3)cc2)CC1 | -9.62% (inactive)
14 | O=C(NC1=CC(=O)c2ccccc2C1=O)c1ccccc1 | 48.7% (inactive)
15 | Cc1ccc(/C=C/C(=O)Nc2ccc([N+](=O)[O-])c(NC(=O)/C=C/c3ccc(C)o3)c2)o1 | -11.9% (inactive)
